# Hit rate of the full screen: of about 310,000 compounds, about 2,200 (0.71%) showed an effect of 50% or more. Effects have a minus sign here. Shown is part of a subset that was picked to be rich in strong results.
# Target: human ether-à-go-go-related gene (hERG) potassium channel (human, UniProt Q12809)
# Assay: primary screen, population patch clamp on CHO cells stably expressing hERG; higher = less effect of the substance
# Chain of human ether-à-go-go-related gene (hERG) potassium channel (Q12809 whole entry, looked up): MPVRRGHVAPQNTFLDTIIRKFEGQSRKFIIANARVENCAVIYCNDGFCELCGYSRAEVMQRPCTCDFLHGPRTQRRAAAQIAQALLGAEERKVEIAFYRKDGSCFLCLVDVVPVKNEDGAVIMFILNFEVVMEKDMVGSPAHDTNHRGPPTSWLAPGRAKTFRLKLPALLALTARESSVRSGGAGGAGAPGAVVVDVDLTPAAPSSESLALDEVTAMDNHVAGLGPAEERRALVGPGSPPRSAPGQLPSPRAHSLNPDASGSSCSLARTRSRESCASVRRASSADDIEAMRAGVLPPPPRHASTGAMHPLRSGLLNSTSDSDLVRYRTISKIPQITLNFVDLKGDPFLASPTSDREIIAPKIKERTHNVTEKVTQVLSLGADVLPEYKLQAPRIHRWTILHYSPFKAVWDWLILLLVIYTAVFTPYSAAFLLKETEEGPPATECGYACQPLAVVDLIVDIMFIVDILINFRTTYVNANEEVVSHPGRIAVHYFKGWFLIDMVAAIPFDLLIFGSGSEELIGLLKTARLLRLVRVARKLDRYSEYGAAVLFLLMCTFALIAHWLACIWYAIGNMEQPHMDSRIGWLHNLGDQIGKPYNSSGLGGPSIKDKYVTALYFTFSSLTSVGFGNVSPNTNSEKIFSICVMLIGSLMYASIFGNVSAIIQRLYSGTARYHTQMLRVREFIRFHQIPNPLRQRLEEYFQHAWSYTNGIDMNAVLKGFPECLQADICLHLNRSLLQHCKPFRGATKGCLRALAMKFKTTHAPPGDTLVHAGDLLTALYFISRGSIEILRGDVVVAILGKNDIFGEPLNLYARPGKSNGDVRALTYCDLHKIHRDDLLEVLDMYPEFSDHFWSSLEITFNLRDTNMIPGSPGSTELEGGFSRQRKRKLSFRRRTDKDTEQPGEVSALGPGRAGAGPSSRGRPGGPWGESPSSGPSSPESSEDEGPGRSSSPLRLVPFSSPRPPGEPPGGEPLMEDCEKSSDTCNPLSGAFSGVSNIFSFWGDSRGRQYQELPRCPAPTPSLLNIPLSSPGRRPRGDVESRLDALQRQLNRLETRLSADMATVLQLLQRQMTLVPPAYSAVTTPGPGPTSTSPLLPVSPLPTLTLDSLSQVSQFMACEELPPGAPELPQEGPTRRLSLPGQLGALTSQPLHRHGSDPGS
row,Compound,"hERG current change (%, negative = inhibition) at 1uM"
1,O=C1CC(N2CCC(n3c(=O)[nH]c4ccccc43)CC2)C(=O)N1c1ccc(F)cc1 (stereo not drawn),7.15%
2,O=C(O)CCc1ccc(-c2ccccc2)n1-c1cccc(C(=O)O)c1,15.2%
3,CC1CCC(C(C)C)C(OC(=O)COC(=O)c2ccccc2N)C1 (stereo not drawn),4.58%
4,COc1cccc(OCC(O)CN2CCN(C(c3ccccc3)c3ccccc3)CC2)c1.Cl (stereo not drawn),3.72%
5,O=C(NCC1CCCN(Cc2cccc(OCCO)c2)C1)c1ccc(F)cc1 (stereo not drawn),2.83%
6,O=c1nc2ccccc2c2n1CC(CN1CCN(c3ccc(F)cc3)CC1)N2 (stereo not drawn),-65.6%
7,CC(=O)c1cccc(Nc2cc(C)nc3ccc(C)cc23)c1.Cl,-13.7%
8,COCC1OS(=O)(=O)NC(CC(=O)SC(C)(C)C)C1C (stereo not drawn),9.98%
9,COc1ccc(N2C(=O)C(OC(C)=O)C2c2ccc(C)cc2)cc1 (stereo not drawn),7.38%
10,Cc1cc(C)nc(SCc2ccc(C(=O)N/N=C/c3cccc(O)c3O)cc2)n1,10.8%
11,O=S(=O)(Nc1cc(F)ccc1F)c1cccc2nsnc12,14.5%
12,CC1CN(C)C(C)C/C1=N\Oc1ccc([N+](=O)[O-])cc1.Cl (stereo not drawn),-84.5%
13,COc1cccc(CN2CCNC(=O)C2CC(=O)N2CCCCO2)c1OC (stereo not drawn),7.47%
14,CC(=O)Nc1cc(C(C)(C)C)c(O)c(C(C)(C)C)c1,13.4%
15,Cc1cccn2c(=O)c3cc(S(=O)(=O)c4ccccc4)c(=N)n(CC4CCCO4)c3nc12 (stereo not drawn),7.88%
16,Cc1nc2nc(C)c(CCC(=O)N3CCc4ccccc43)c(C)n2n1,-36.3%
17,CN(C)CCN1C(=O)c2oc3ccccc3c(=O)c2C1c1ccc(F)cc1 (stereo not drawn),-2.93%
18,CCOc1ccc(N(CC(=O)NCc2cccnc2)S(=O)(=O)c2ccc(F)cc2)cc1,7.16%
19,COc1ccc(/C=C2\N=C3CCCCCN3C2=O)cc1OC,14.8%
20,CCOC(=O)C1CCN(c2c(NCCCN3CCN(Cc4ccccc4)CC3)c(=O)c2=O)CC1,14.3%
21,O=C(NCC1CCCO1)C(c1ccco1)N(Cc1ccc(F)cc1)C(=O)CN1C(=O)c2ccccc2S1(=O)=O (stereo not drawn),8.75%
22,Cc1ccc(OCC(=O)Nc2cc(-c3nn4c(C)nnc4s3)ccc2C)cc1,-2.75%
23,O=C(c1cc(-c2ccc(O)cc2)on1)N1CCCc2ccccc21,8.9%

row,Compound,"hERG current change (%, negative = inhibition) at 1uM"
1,Cc1cccc(C)c1NC(=O)CCCSc1nnc(N)s1,8.09%
2,O=C(CN1CCN(Cc2ccccc2)CC1)N/N=C/C=C/c1ccccc1[N+](=O)[O-],-32.1%
3,CCOc1ccc(-n2c(-c3ccc(OC)cc3)c[n+]3c2CCCCC3)cc1.[Br-],-39.1%
4,Cc1ccnc(SCc2cc(=O)c(OC(=O)c3ccccc3)co2)n1,15%
5,O=C(c1ccc(C(F)(F)F)cc1)N1CCCCC1,-4.21%
6,CCOc1ccc(CN2CCN(C3CCSCC3)CC2CCO)cc1 (stereo not drawn),-76.2%
7,Cc1ccc(S(=O)(=O)c2cc3c(=O)n4cccc(C)c4nc3n(Cc3ccncc3)c2=N)cc1,9.03%
8,CCC(C)(C)c1ccc(OCCCC[n+]2cccc(C)c2C)c(C(C)(C)CC)c1.[Br-],-52.7%
9,O=C(c1cc(-c2ccc(Cl)cc2)n(-c2cc(Cl)ccc2Cl)n1)N1CCOCC1,-3.98%
10,Cc1cc(F)ccc1S(=O)(=O)Nc1ccc(O)c(Sc2ncn[nH]2)c1,20.6%
11,Cc1ccc2c(CN3CCOCC3)cc(=O)oc2c1,-6.01%
12,S=C1NC(c2ccccc2)N2C(=S)NC(c3ccccc3)N12 (stereo not drawn),3.38%
13,CCOC(=O)C1CCN(C2CCN(C(=O)c3oc4c(F)cccc4c3C)CC2)CC1,-67%
14,C=CCOc1ccccc1CN1CCCCCC1,11.6%
15,Cc1cc(OCC(=O)NCCCN2CCCC2=O)c2c(C)cc(=O)oc2c1,19%
16,O=S(=O)(NCc1cccnc1)c1ccc(Br)c2ccccc12,7.97%
17,COc1ccc2[nH]cc(C(=O)CN(C)CCc3ccc(OC)c(OC)c3)c2c1,-60.6%
18,CC(C)=CCOc1ccc2c(C)c(CC(=O)N3C[C@H]4C[C@@H](C3)c3cccc(=O)n3C4)c(=O)oc2c1C,-18.5%
19,N#Cc1ccc(-c2ccc(OCC(O)CN3CCOCC3)cc2)cc1 (stereo not drawn),7.69%
20,Cc1cc(C)c2cc(CN(CCN3CCCC3)C(=O)Nc3ccc(F)cc3)c(=O)[nH]c2c1,-57.9%
21,CCOC(=O)c1oc2cc(OCC(N)=O)ccc2c(=O)c1-c1ccc(OC)c(OC)c1,15.2%
22,Clc1ccc(Oc2ncnc3oc(-c4ccccc4)cc23)cc1,6.4%

# Reference: PMC4336329 (PLoS ONE, 2015)
